Assay results published in PubChem BioAssay AID1159580 (chemical genetic matrix, 2015).
Several values for one entry are separate records, joined by “and”; a condition that tells them apart may be missing. Identical values can stand only once. In all, about 5,500 compounds went through this assay and about 2,000 (36%) were called active. Another 18% or so got no clear call; they are omitted. No stated cut-off is given here; in the data, active means normalized growth mostly below about 0.91 (no sharp cut-off); inconclusive means no clear call, values can overlap the other calls; inactive means mostly above about 0.92. This is one part of the list.

Test: chemical genetic growth profiling, strain panel (AID 1159580);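 further: tested at 20 µM; growth read once vehicle control cultures reached saturation at 30 °C; 1 = growth at the plate median or of vehicle wells; lower values mean less growth of the strain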
Settings: S. cerevisiae deletion strains, growth OD

Measured: normalized growth

CC1=C(/C=C/C(C)=C/C=C/C(C)=C\C(=O)O)C(C)(C)CCC1
inactive: locus YAL013W, strain DEP1, hits give low values 0.968 | locus YAL021C, strain ccr4, hits give low values 1.01 | locus YAL026C, strain drs2, hits give low values 0.999 | locus YAL030W, strain snc1, hits give low values 0.977 | locus YAL040C, strain CLN3, hits give low values 1.01 | locus YBL061C, strain skt5, hits give low values 0.984 | locus YBR009C, strain hhf1, hits give low values 1.01 | locus YBR021W, strain FUR4, hits give low values 1.02 | locus YBR023C, strain chs3, hits give low values 0.985 | locus YBR171W, strain sec66, hits give low values 0.964 | locus YBR229C, strain ROT2, hits give low values 1 | locus YBR231C, strain swc5, hits give low values 0.989 | locus YBR279W, strain paf1, hits give low values 0.996 | locus YCL011C, strain gbp2, hits give low values 0.994 | locus YCL016C, strain dcc1, hits give low values 0.999 | locus YCL029C, strain bik1, hits give low values 0.992 | locus YCL061C, strain MRC1 (second series), hits give low values 1 | locus YCL069W, strain vba3, hits give low values 0.986 | locus YCR088W, strain abp1, hits give low values 0.995 | locus YDL005C, strain med2, hits give low values 0.979 | locus YDL035C, strain GPR1, hits give low values 0.95 | locus YDL040C, strain nat1, hits give low values 0.987 | locus YDL074C, strain BRE1, hits give low values 0.856 | locus YDL101C, strain DUN1, hits give low values 1.01 | locus YDL134C, strain PPH21, hits give low values 1 | locus YDL185W, strain tfp1, hits give low values 1 | locus YDL192W, strain arf1, hits give low values 1 | locus YDR001C, strain nth1, hits give low values 0.987 | locus YDR069C, strain doa4, hits give low values 0.967 | locus YDR101C, strain arx1, hits give low values 0.985 | locus YDR137W, strain rgp1, hits give low values 0.937 | locus YDR150W, strain NUM1, hits give low values 1.02 and 1.01 | locus YDR159W, strain sac3, hits give low values 1.01 | locus YDR162C, strain NBP2, hits give low values 0.957 | locus YDR195W, strain ref2 0.972 | locus YDR297W, strain sur2, hits give low values 0.987 | locus YDR318W, strain mcm21, hits give low values 0.97 | locus YDR334W, strain swr1, hits give low values 0.982 | locus YDR335W, strain msn5, hits give low values 0.987 | locus YDR363W, strain ESC2, hits give low values 1.01 | locus YDR388W, hits give low values 1 | locus YDR392W, strain spt3, hits give low values 1.01 | locus YDR502C, strain sam2, hits give low values 0.975 | locus YEL003W, strain gim4, hits give low values 0.989 | locus YEL037C, strain rad23, hits give low values 0.979 | locus YEL061C, strain CIN8 (second series), hits give low values 0.991 | locus YEL061C, strain CIN8, hits give low values 1 | locus YER002W, strain NOP16, hits give low values 1.03 | locus YER015W, strain faa2, hits give low values 0.993 | locus YER016W, strain bim1, hits give low values 1.02 | locus YER110C, hits give low values 1 | locus YER111C, strain swi4, hits give low values 0.954 | locus YER155C, strain BEM2 (second series), hits give low values 1 | locus YER155C, strain BEM2, hits give low values 1.01 | locus YER167W, strain BCK2, hits give low values 0.966 | locus YFR010W, strain ubp6, hits give low values 0.961 | locus YGL078C, strain dbp3, hits give low values 1 | locus YGL086W, strain mad1, hits give low values 0.992 | locus YGL167C, strain pmr1, hits give low values 0.975 | locus YGL173C, strain kem1, hits give low values 0.972 | locus YGL227W, strain vid30, hits give low values 0.974 | locus YGL240W, strain doc1, hits give low values 0.958 | locus YGL248W, strain PDE1, hits give low values 0.995 | locus YGL253W, strain hxk2, hits give low values 0.996 | locus YGR078C, strain PAC10, hits give low values 0.908 and 1.02 | locus YGR135W, strain pre9, hits give low values 0.974 | locus YGR229C, strain SMI1, hits give low values 0.82 and 1.02 | locus YGR252W, strain gcn5, hits give low values 1.02 | locus YHR013C, strain ard1, hits give low values 0.982 | locus YHR027C, strain rpn1, hits give low values 0.997 | locus YHR030C, strain SLT2, hits give low values 1 and 1.02 | locus YHR079C, strain IRE1 (second series), hits give low values 0.988 | locus YHR079C, strain IRE1, hits give low values 1.04 | locus YHR094C, strain hxt1, hits give low values 0.999 | locus YHR129C, strain ARP1, hits give low values 0.996 | locus YHR142W, strain chs7, hits give low values 0.979 | locus YHR200W, strain rpn10, hits give low values 1 | locus YIL066C, strain RNR3, hits give low values 0.984 | locus YIL073C, strain SPO22, hits give low values 0.934 | locus YIL125W, strain kgd1, hits give low values 0.995 | locus YIR030C, strain dcg1, hits give low values 1.01 | locus YJL092W, strain hpr5, hits give low values 0.965 | locus YJL095W, strain BCK1 (second series), hits give low values 0.99 | locus YJL095W, strain BCK1, hits give low values 0.918 and 1.01 | locus YJL115W, strain asf1, hits give low values 0.962 | locus YJL129C, strain trk1, hits give low values 0.956 | locus YJL134W, strain LCB3, hits give low values 1 | locus YJL154C, strain vps35, hits give low values 0.986 | locus YJL164C, strain tpk1, hits give low values 1.01 | locus YJL166W, strain qcr8, hits give low values 0.928 | locus YJL168C, strain set2, hits give low values 0.999 | locus YJL187C, strain SWE1 (second series), hits give low values 0.986 | locus YJL187C, strain SWE1, hits give low values 0.994 | locus YJR043C, strain POL32, hits give low values 0.87 | locus YJR066W, strain TOR1, hits give low values 0.972
